The campaign covered roughly 330,000 compounds. About 10,000 (3%) were called active. This is one part of a sample in which actives are shown more often than they occur.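 Rule for the calls: active = inhibition of at least 50% at 8 µM in the primary screen; inactive = the rest.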
molecular target: Protein Mdm4 (Homo sapiens) + E3 ubiquitin-protein ligase Mdm2 (Homo sapiens) (UniProt O15151+Q00987); assay: inhibitors of human Mdm2-MdmX association, primary screen, cell-based, luminescence, split luciferase, SaOS-2, uHTS (AID 485346); details: SaOS-2 split-luciferase Mdm2/MdmX complementation, at 8 µM, hits give high values
Sequence (O15151 whole entry, looked up): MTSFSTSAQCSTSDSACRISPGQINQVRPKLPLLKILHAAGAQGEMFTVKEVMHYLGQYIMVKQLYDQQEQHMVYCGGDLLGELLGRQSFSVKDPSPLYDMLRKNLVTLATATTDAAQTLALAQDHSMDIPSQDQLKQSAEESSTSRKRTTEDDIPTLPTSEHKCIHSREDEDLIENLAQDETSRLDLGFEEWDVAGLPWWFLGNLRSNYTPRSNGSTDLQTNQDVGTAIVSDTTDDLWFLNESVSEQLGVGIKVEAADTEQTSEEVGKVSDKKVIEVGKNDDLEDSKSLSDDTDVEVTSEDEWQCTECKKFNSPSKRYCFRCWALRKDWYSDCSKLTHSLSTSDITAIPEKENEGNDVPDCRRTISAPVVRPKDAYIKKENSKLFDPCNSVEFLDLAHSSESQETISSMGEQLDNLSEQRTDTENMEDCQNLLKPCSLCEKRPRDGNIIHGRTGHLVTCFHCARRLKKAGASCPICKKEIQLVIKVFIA
Sequence (Q00987 whole entry, looked up): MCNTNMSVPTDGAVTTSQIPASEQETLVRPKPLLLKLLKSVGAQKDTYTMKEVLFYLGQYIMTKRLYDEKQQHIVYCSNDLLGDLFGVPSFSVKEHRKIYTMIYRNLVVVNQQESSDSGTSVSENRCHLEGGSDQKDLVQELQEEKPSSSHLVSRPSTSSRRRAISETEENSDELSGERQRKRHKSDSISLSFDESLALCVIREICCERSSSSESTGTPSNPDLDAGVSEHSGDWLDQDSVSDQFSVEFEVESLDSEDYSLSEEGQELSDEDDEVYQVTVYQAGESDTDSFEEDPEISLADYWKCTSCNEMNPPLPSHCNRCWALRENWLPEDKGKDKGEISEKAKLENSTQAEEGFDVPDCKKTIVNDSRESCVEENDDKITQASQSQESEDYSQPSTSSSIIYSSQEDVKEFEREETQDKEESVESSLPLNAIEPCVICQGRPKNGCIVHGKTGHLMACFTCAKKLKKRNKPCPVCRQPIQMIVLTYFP

inhibition, inactive:
COc1ccc(-n2c(SCC(=O)Nc3sc4c(c3C#N)CCCC4)nnc2-c2ccc(O)cc2)cc1 33.8%
CC(NC(=O)COC(=O)c1ccc2ccccc2n1)c1ccccc1 (centres undefined) -14.1%
COc1ccccc1C(=O)Nc1ccc(C)c(S(=O)(=O)N2CCCCC2)c1 15%
COc1ccc(S(=O)(=O)N2CCOCC2)cc1NC(=O)Cc1coc2cc(C)ccc12 3.68%
COc1ccc(NC(=O)c2ccco2)cc1NC(=O)c1ccc(C#N)cc1F 5.85%
COCCCNC(=O)/C=C/c1ccc(OCc2c(F)cccc2Cl)cc1 -0.73%
CCc1nc2sc(C(=O)O)c(N)c2c2c1CCCC2 -3.57%
CCOC(=O)c1ccc(N2C(=O)CC(N(C)Cc3ccccc3)C2=O)cc1 (centres undefined) -7.46%
COc1ccc([C@H]2CC(=O)C=C(c3ccc(OC(F)(F)F)cc3)C2)cc1OC -6.36%
CCCN(CCC)S(=O)(=O)c1ccc(C(=O)NNC(=O)c2cc(OC)c(OC)c(OC)c2)cc1 -7.78%
Cc1cccc(Nc2nc(-c3ccccc3)cs2)n1 -222%
Cc1cc(O)cc(O)c1C(=O)Cc1cnn(-c2ccccc2)c1 -9.6%
CC(=O)NCC(=O)N1CCC(n2nccc2NC(=O)CCCc2ccccc2)CC1 -4.94%
CCOCCn1c(-c2ccccc2)nc2ccccc21 21.2%
COc1ccc(S(=O)(=O)N2CCCCCC2)cc1NC(=O)Cc1ccc(OC)c(OC)c1 7.01%
CC(NC(=O)c1ccco1)C(=O)Nc1nc(-c2ccccn2)cs1 (centres undefined) 21.9%
CC(=O)c1ccccc1NC(=O)CC1(CC(=O)O)CCCCC1 10.9%
CC(C)(C)C1CCC(C(=O)Nc2cccnc2)CC1 (centres undefined) 19%
CC1CCN(C(=O)c2ccc(CSc3ccc(Cl)cc3)cc2)CC1 -14.2%
NC(=O)c1ccc(Nc2ccc3nonc3c2[N+](=O)[O-])cc1 19.2%
O=C(O)CCn1c(O)c(C=C2N=c3ccccc3=N2)sc1=S -11%
Cc1cn(C2OC[C@@H](O)[C@@H]2CO)c(=O)[nH]c1=O (some centres undefined) -25.3%
CCOC(=O)c1ccc(NC(=O)c2cccnc2)cc1 -5.28%
COc1ccc(S(=O)(=O)N2CCCC(C(=O)Nc3ccc(NC(=O)c4ccccn4)cc3)C2)cc1 (centres undefined) -15.5%
COc1cc(C(=O)OCc2cc(=O)n3ccsc3n2)ccc1OC(C)C -18.9%
COc1ccc(C(=O)NC(=S)NNC(=O)c2c(-c3ccccc3)noc2C)cc1 14.7%
O=C(Nc1nnc(-c2ccc(F)cc2)s1)c1c(F)cccc1Cl 7.4%
CCC(CC)c1nnc(NC(=O)c2nn(C)c(=O)c3ccccc23)s1 -51.8%
Cc1cc([N+](=O)[O-])nn1CCCC(=O)Nc1cccnc1Cl 21.4%
COc1ccc(C)cc1NC(=O)c1cc(-c2ccccc2)nc2c1cnn2C(C)C 11.5%
Cc1ccc(-n2c(=O)cc(N3CCN(Cc4ccccc4)CC3)[nH]c2=O)cc1 27.6%
O=C(CN1C(=O)c2cccnc2Oc2ccc(Cl)cc21)Nc1ccc(F)cc1 7.52%
CSc1ccc(NC(=O)N2CC(C)OC(C)C2)cc1 (centres undefined) 15%
Nc1ccc2nn(-c3ccc(Cl)cc3)nc2c1 -91.9%
O=C(NCc1ccccc1)C1=C[C@H](C2CC2)C[C@H](OCc2ccc(CO)cc2)O1 -19%
COc1cc2c(cc1NC(=O)CN1CCN(S(=O)(=O)c3ccc(F)cc3)CC1)oc1ccccc12 49.9%
CC1CC(C)CN(S(=O)(=O)c2cccc(C(=O)N3C(=O)c4cccc(N)c4C3=O)c2)C1 (centres undefined) 19.4%
COCCNC(=O)C(OC(=O)c1cccs1)c1ccc(F)cc1 (centres undefined) 4.05%
CCCCN(CC)CCCNC(=O)c1ccc(CSc2nc3ccncc3[nH]2)cc1 6.18%
CC1O[C@H](OC2C(COC3OC(CO)C(O)[C@H](O)C3O)OC(OC3CC[C@]4(C)C(CC[C@@]5(C)[C@@H]4C=C[C@]46OC[C@@]7(CCC(C)(C)C[C@H]74)C(O)C[C@@]56C)C3(C)C)C(O)C2O)C(O)C(O)C1O (some centres undefined) -4.59%
COc1ccc(/C=C2\SC(=S)N(CCCC(=O)NC3CCCC3)C2=O)cc1OC 42.6%
CN(C)CCCSc1ccccc1NC(=O)/C=C/c1ccccc1 -28.9%
O=c1ccc2cc(S(=O)(=O)NCCCc3ccccc3)ccc2[nH]1 23.1%
COc1ccc(C/C(N)=N/OC(=O)c2ccco2)cc1OC 6.65%
COc1ccc(Cl)cc1C(=O)NNC(=O)c1nc2nc(C)cc(C)n2n1 8.57%
Cc1ccccc1NC(=O)NCC1CCN(Cc2cccc(Cl)c2)CC1 8.22%
Cc1cc([N+](=O)[O-])nn1CC(=O)Nc1ccc(Cc2ccncc2)cc1 2.13%
CC1CC(=S)Nc2ccccc2N1Cc1ccccc1 (centres undefined) 18.7%
CC(=O)Nc1ccc(NC(=O)COC(=O)c2ccccc2C(=O)c2ccccc2)cc1 2.79%
COc1ccc(CN(C)C(=S)Nc2ccc(Cl)cc2Cl)cc1 2.13%
CCc1ccc(NC(=O)c2ccc(Cn3cc([N+](=O)[O-])cn3)cc2)cc1 7.69%
CCOC(=O)C1(CCOc2ccccc2)CCN(Cc2ccc(C#CCCO)cc2)CC1 27.4%
O=C1C=C(c2cc(C(F)(F)F)cc(C(F)(F)F)c2)C[C@@H](c2ccc3c(c2)OCO3)C1 15.2%
Cc1ccnc(SCC(=O)Nc2cccc(S(=O)(=O)N3CCOCC3)c2)n1 15.8%
Cc1cc(NC(=O)/C=C/C(=O)N(CC(=O)NC2CCCC2)c2ccc(F)cc2)no1 -19.5%
CCNCCC(=O)N1c2ccccc2Sc2ccc(NC(=O)OCC)cc21 11.1%
Cc1ccc(CN2CCC(N3CCC(C(=O)NCC4CCCO4)CC3)CC2)o1 (centres undefined) 1.75%
OCCCNc1nc(-c2ccccc2)c2cc(Cl)ccc2n1 19.5%
COc1ccc(OC)c(S(=O)(=O)NCCC(C)C)c1 22.1%
CCCN1CCN(C(=O)CCCNC(=O)c2ccc(Cl)cc2)CC1 -0.622%
COc1ccc(NC(=O)CSCc2ccc([N+](=O)[O-])cc2)cc1OC 22.2%
CCCCSc1nnc2c(n1)OC=Nc1ccccc1-2 -25.2%
O=C(NC1Cc2ccccc2C1)c1cc(COc2cccc(C(F)(F)F)c2)on1 26.2%
Cc1ccc2c(c1)N(CC(=O)N(Cc1ccccn1)Cc1ccco1)C(=O)C(C(C)C)O2 (centres undefined) 2.25%
O=C(NNC1CC(=O)N(c2cccc(Cl)c2)C1=O)c1cccnc1 (centres undefined) 14.9%
COCc1cc(C)nc2sc(C(=O)NC3CCCCC3)c(N)c12 7.84%
CCOc1ccc(CNC(=O)C2CCCN(c3nnc(C)c4c(C)n(-c5ccccc5)nc34)C2)cc1 (centres undefined) 4.48%
CN(C(=O)c1cc2c(=O)n3ccccc3nc2s1)C1CCCCC1 -88.5%
Cc1ccc(S(=O)(=O)N(C)c2ccc(OCC(=O)OCc3ccc(C#N)cc3)cc2)cc1 1.14%
Cc1c(Cl)cccc1NC(=S)NCC(O)c1ccccc1 (centres undefined) -14.3%
O=C(Nc1cc(Cl)cc(Cl)c1)C(NCCCO)c1ccccc1 (centres undefined) 14.1%

inhibition, active:
COc1cccc2sc(NNC(=O)c3nc4ccccc4s3)nc12 59.4%
CC[C@]1(C(=O)OC)[C@H]2C(=O)N(Cc3ccccc3)C(=O)[C@H]2[C@H]2CN=C(SCc3ccc(C#N)cc3)N21 93%
CN(NC(=O)c1ccccc1F)c1nc(C(F)(F)F)nc2ccccc12 60.3%
CC(=O)Nc1ccc(S(=O)(=O)Nc2ccc(N3CCCCC3)cc2)cc1 55%
Brc1ccc2ncnc(NCc3cccnc3)c2c1 73.1%
Cc1cc(C)c2[nH]c(=O)c(CN(Cc3ccccc3)C(=S)NCCCN(C)C)cc2c1 90.9%
COc1ccc(CS(=O)/C(Cl)=C(/Cl)C(=O)Nc2ccc(OC)nc2)cc1 (centres undefined) 97.2%
CCCCCCc1cc2cc(-c3nnc(-c4ccccc4)o3)c(=O)oc2cc1O 84.7%
COc1ccc(CNC(=O)C[C@H]2C[C@H](C(=O)N3CCOCC3)[C@@]3(CCC4CCCC4)c4[nH]c5ccc(Cl)cc5c4CCN3C2=O)cc1OC 92.6%
O=C(Oc1c(-c2ccco2)oc2ccccc2c1=O)c1cccnc1 56.6%
Cn1cc([N+](=O)[O-])c(C(=O)Nc2cnn(Cc3ccc(F)cc3)c2)n1 61.3%
COc1ccc(C2C(C#N)=C(N)Oc3cc(N)ccc32)cc1OC (centres undefined) 50.9%
O=C(Nc1cccc(C(F)(F)F)c1)c1ccc(N2CCNCC2)c([N+](=O)[O-])c1 52.8%
CCCCCCSc1ccc([C@@H]2[C@@H]3C(=O)N(CC)C(=O)[C@@H]3[C@]3(C(=O)OC)CCCCN23)cc1OC 54.2%
Cc1cc(C)cc(NC(=O)Cn2cnc3c(nnn3Cc3ccc(F)cc3)c2=O)c1 64.8%
O=[N+]([O-])c1cc(S(=O)(=O)Nc2cccc(Cl)c2)ccc1N=Nc1c(O)[nH]c2ccccc12 97.4%
CCC(c1nnnn1C1CCCC1)N(Cc1cccs1)Cc1cc2cccc(C)c2[nH]c1=O (centres undefined) 56.1%
CCN(CCCNC(=O)c1ccc2c(c1)NC(=O)CN2C)c1cccc(C)c1 82.6%
